These results are taken from PubChem BioAssay AID1347120 (National Center for Advancing Translational Sciences (NCATS), 2019).

Structures are written as SMILES. Screen size: about 390,000 compounds; about 930 (0.24%) were called active. Where a call stands in place of a potency, no number is given. Not shown: some 5% with an inconclusive outcome. The sample holds actives, similar compounds and a random draw of the others, so the mix is not that of the screen. Calls come from the whole dose curve; as a rule, active = well fitted activation curve with a large enough effect; inconclusive = small, poorly fitted or top-dose-only effect; inactive = no such curve, though single readings can be large or run the other way.
Potency is the fitted concentration of half-maximal effect.

The test in a line: qHTS for Suppressors of FUS Proteinopathy: Primary screen using FUS-linked yeast assay. Note: nearly all actives have a fitted effect of over 55% in size. The note with it: S. cerevisiae FUS-expressing, OD600, 24 h; Potency: growth rescue; series mostly up to 76.6 µM. From the text: Several widespread neurodegenerative diseases, including Alzheimer disease, Huntington disease, Frontotemporal Lobar Degeneration (FTLD) and Amyotrophic Lateral Sclerosis (ALS), share a common pathological feature, namely accumulation of specific protein aggregates in diseased tissue. These diseases which is associated with protein misfolding (proteinopathies) have become increasingly problematic as the population ages and life expectancies are extended. Most proteinopathies are currently incurable, a situation confounded by the fact that the basis of neurodegeneration is generally poorly understood. There exists urgent and significant need to find therapeutics that can inhibit the toxicity associated with protein aggregation. A novel approach to understand the underlying mechanisms of neurodegenerative diseases has recently emerged in which the disease conditions are modeled in the yeast (Saccharomyces cerevisiae), a tractable eukaryotic organism with conserved protein quality control mechanisms. Yeast offers quick and reliable genetic manipulations and can be easily tailored to high-throughput screening (HTS).
For this project, a yeast model of the FUS proteinopathies (a spectrum of neurodegenerative diseases that include ALS and a subtype of FTLD) was generated and employed. The cytoplasmic accumulation of the DNA/RNA-binding protein FUS (also known as TLS) is causative to both familial and sporadic forms of ALS and FTLD. This yeast model recapitulates neuronal pathology by showing severe cytotoxicity associated with cytoplasmic accumulation of FUS aggregates and a specific interaction between FUS and TDP-43, another ALS-associated protein. […] Specifically, the cellular accumulation of misfolded FUS that disrupts RNA homeostasis in both yeast and higher eukaryotes. This model was validated to be suitable for quantitative HTS (qHTS) use for finding genetic or chemical factors that restore growth. […] Identified compounds that inhibits FUS-yeast toxicity is flagged, re-acquired, and validated for further investigation and optimization.
NIH Chemical Genomics Center [NCGC]
NIH Molecular Libraries Probe Production Centers Network [MLPCN]
Assay Submitter (PI): Frank Shewmaker PhD, Uniformed Services University of the Health Sciences
Compound CP55940 was used as the positive control. Column 1 was treated with CP55940 titration from 92uM (final concentration, 1:2 dilution), while Column 2 was treated with top dose 92uM. Columns 3 and 4 were treated with DMSO only as negative control to assess background and noise signal.
Four hundred fifty microliter of cultured yeast (in 20mL rich medium) provided by Dr. Shewmaker lab was incubated at 30C at 99% humidity for 3hr. The culture was then spun down at 4000rpm for 5min and the cell pellet was resuspended in 2mL of Sdmin Media + ALU(330) + 2.5% Raffinose. One hundred microliter of the suspension was added to 900uL of water and OD of the solution was obtained. Twenty mL of responding medium (provided by Shewmaker lab) + 2.5% raffinose was added to ensure cell density of 0.1; the solution was incubated overnight. Working cell solution (FUS-yeast in Sdmi + Sdmi + 1X ALU + 2% galactose media) was prepared (final OD at 0.005) and 3uL was dispensed in a 1536-well Aurora high based clear bottom assay plates. Controls and library compounds (at various final concentrations from 40uM to 0.32uM) were added using a 1536-well pin array using the Kalypsys pin-tool. The plates were then incubated for 24hrs in a cell-culture incubator (30C; 99% humidity). Absorbance at 600nm was then read using the PerkinElmer ViewLux plate reader.
Background: Quantitative high-throughput screening tests each substance at several concentrations.
Turning to `Cc1ccc(Nc2ccc3cc(S(=O)(=O)N4CCCCC4)ccc3n2)cc1F`, the Potency result was “inactive”.

With `CC(=O)Nc1ccc(NC(=O)CCCc2nc(-c3ccc(C(C)(C)C)cc3)no2)cc1`, the Potency entry was “inactive”.

In the case of `CCCn1c(C)cc(/C=C(\C#N)C(=O)OCC(=O)N(C)c2c(N)n(Cc3ccccc3)c(=O)[nH]c2=O)c1C`, the Potency was 25.1 µM (active).

Turning to `CCN1CCN(c2cc(C)c3cc(NC(=O)c4cc(Cl)ccc4OC)ccc3n2)CC1`, the Potency result was “inactive”.

As to `COP(=O)(O)CNC(=O)OCc1ccccc1`, the Potency entry was “inactive”.

`CC1Cc2cc(S(=O)(=O)CCC(=O)Nc3ccc(F)c(Cl)c3)ccc2N1C(=O)C1CC1` (stereo not given): the Potency result is “inactive”.

Take `Cc1cc(N2C(=O)C(=O)/C(=C(/O)c3ccc(Cl)cc3)C2c2cccc(Br)c2)no1` (stereo not given): the Potency result was “inactive”.

Turning to `O=C(COc1ccccc1Cl)Nc1ccc2nc(SCC(=O)N3CCCC3)sc2c1`, the Potency result is “inactive”.

Consider `Cc1oc2ccc(O)c(CN3CCCCC3)c2c1C(=O)Nc1cccc(C(F)(F)F)c1`, for which the Potency entry is “inactive”.

For `COc1cc(OC)c(NC(=O)c2cc(S(=O)(=O)N3CCCC3)cn2C)cc1Cl`, the Potency result was “inactive”.

For the compound `CCO/C=C1\C(=O)N(c2ccc(OCC)cc2)C(=O)c2ccccc21`, the Potency entry is “inactive”.

Turning to `COC(=O)[C@@]12CCCCC=C1N(CCc1ccc(Cl)cc1)C(=O)[C@H]2CC(=O)NCc1ccc(OC)c(OC)c1`, the Potency result is “inactive”.

`O=C(CSc1nccn1Cc1ccc(Cl)cc1)NCc1ccccc1`: the Potency result is “inactive”.

Take `CCc1ccc(CN(Cc2ccco2)C(=O)COc2ccc(Cl)c(C)c2)cc1`: the Potency result is “inactive”.

With `COC(=O)c1ccccc1NC(=O)C(Cc1ccccc1)N1Cc2ccccc2C1=O` (stereo not given), the Potency result was “inactive”.

Take `CCOc1ccc(C2CC(=O)c3c([nH]c(C(=O)OCc4ccccc4)c3C)C2)cc1` (stereo not given): the Potency entry is “inactive”.

For the compound `CC(C)NC(=O)Nc1cccc2c1O[C@@H](CN(C)S(=O)(=O)c1ccc(F)cc1)[C@@H](C)CN([C@H](C)CO)C2=O`, the Potency result is “inactive”.

As for `O=C(CSc1nccn1-c1ccc(F)cc1)Nc1cccc2ccccc12`, the Potency entry is “inactive”.

On to `CCN(CC(=O)NC(=O)NCc1ccccc1)Cc1nc2ccccc2c(=O)[nH]1`, for which the Potency result was “inactive”.

As for `COc1ccc(OC)c(-c2csc(-c3c(N)c(C(=O)c4ccccc4)n4ccccc34)n2)c1`, the Potency result was “inactive”.

With `COc1ccc(CC(=O)NCCc2sc3nc(-c4ccc(OC)cc4)nn3c2C)cc1`, the Potency entry is “inactive”.

`CCCCc1nn2c(=O)cc(COC(=O)c3ccc(NC(=O)c4ccccc4C)cc3)nc2s1`: the Potency result was “inactive”.

In the case of `CCc1ccccc1NC(=O)N1CCN(C(=O)c2nsc3ccccc23)CC1`, the Potency entry is “inactive”.

Regarding `O=C(Nc1nc2c(s1)CCCC2)c1ccccc1F`, the Potency result was “inactive”.

As to `COCCNC(=O)c1cc(-c2cccc(Cl)c2)on1`, the Potency entry is “inactive”.

With `CCNC(=O)Cn1nc(C)n2c(cc3c(OC)cccc32)c1=O`, the Potency result was “inactive”.

`O=C(C[C@H]1C/C=C\C[C@@H](NC(=O)OCC2c3ccccc3-c3ccccc32)C(=O)O[C@@H](c2ccccc2)CNC1=O)N[C@H](CO)Cc1ccccc1`: the Potency is 35.5 µM (active).

With `COc1cccc(OCCn2c(-c3ccc(Br)cc3)nc3ccccc3c2=O)c1`, the Potency entry was “inactive”.

Take `COC(=O)[C@]12C[C@H](CC(=O)NCCc3ccccc3OC)C(=O)N(Cc3ccco3)C1=C[C@H](C(C)C)O[C@@H]2C1CC1`: the Potency result is “inactive”.

As for `CCc1ccc(NC(=O)CCCc2nnc3n(CCCOC)c(=O)c4sccc4n23)cc1`, the Potency entry was “inactive”.

Turning to `Cc1cc(N2C(=O)C(=O)/C(=C(/O)c3ccccc3)C2c2cccc(Br)c2)no1` (stereo not given), the Potency result is “inactive”.

For the compound `O=C(Nc1ccccc1F)C(c1ccccc1)N1Cc2ccccc2C1=O` (stereo not given), the Potency result is “inactive”.

Turning to `CCOC(=O)C1=C(C)Nc2sc(C(=O)c3ccc(Br)cc3)c(N)c2C1c1ccc(C(=O)OC)cc1` (stereo not given), the Potency is 31.6 µM (active).

For the compound `CCOc1cccc(NC(=O)CSc2ncc(-c3ccc(Cl)cc3)[nH]2)c1`, the Potency entry was “inactive”.

On to `COc1ccc(CNC(=O)CC2Oc3ccc(C)cc3NC2=O)cc1` (stereo not given), for which the Potency result is “inactive”.

On to `CCN1CCN(CCCNC(=O)c2ccc3c(c2)sc2nc(-c4ccc(OC)cc4)cn23)CC1`, for which the Potency result was “inactive”.

In the case of `Cc1ccc(Cl)cc1N(C)C(=O)Cn1nc(Cc2cccnc2)c2ccccc2c1=O`, the Potency result is “inactive”.

`O=C1CCC/C=C\C[C@@H](CC(=O)N(CCO)Cc2ccccc2)C(=O)NCCO1`: the Potency result was “inactive”.

As to `O=C(CNC(=O)Cc1ccccc1)NCC(=O)OCC(=O)c1ccccc1Cl`, the Potency result is “inactive”.

For the compound `Cc1ccc(C)c(Cn2c(CCCNC(=O)C3CCCCC3)nc3ccccc32)c1`, the Potency result was “inactive”.
